Experimental data taken from article PMC7862700, “An all-to-all approach to the identification of sequence-specific readers for epigenetic DNA modifications on cytosine”.

What was measured:
Experiment in all cases: DAPPL (digital affinity profiling via proximity ligation, sequencing); 10 mM Tris-HCl pH 7.5, 50 mM NaCl, 1 mM DTT, 4% glycerol, room temperature, 30 min; GST-TFs on glutathione beads, 16-mer random dsDNA library, 0.1% formaldehyde crosslink after washing; high values mean tight binding
Conditions in all cases: protein: recombinant; tags: N-terminal GST; dsDNA, one strand shown
FLI1 = target: T1, FLI1 (Homo sapiens, UniProt Q01543 1-452)
T1 sequence: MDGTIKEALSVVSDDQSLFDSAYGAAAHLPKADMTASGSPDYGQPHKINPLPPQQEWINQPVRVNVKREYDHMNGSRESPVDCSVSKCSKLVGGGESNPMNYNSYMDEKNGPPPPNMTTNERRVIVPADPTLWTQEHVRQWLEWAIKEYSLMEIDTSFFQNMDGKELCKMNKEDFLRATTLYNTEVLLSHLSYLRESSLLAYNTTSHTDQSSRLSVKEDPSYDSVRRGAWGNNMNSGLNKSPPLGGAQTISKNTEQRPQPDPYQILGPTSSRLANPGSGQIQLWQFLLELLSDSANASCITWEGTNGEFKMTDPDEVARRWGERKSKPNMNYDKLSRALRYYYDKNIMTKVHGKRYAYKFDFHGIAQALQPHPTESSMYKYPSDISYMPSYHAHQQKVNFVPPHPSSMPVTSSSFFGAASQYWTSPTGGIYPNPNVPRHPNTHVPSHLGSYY
Summary of the method: (§1)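 Beads coated with glutathione captured GST-fused human transcription factors that had been expressed in yeast, and the factors were then given DNA barcodes and pooled with a tag-only sample. The pools were incubated with 200 nmole of a random double-stranded 16-mer DNA library in Tris/NaCl/DTT/glycerol buffer for 30 min at room temperature, washed, crosslinked with 0.1% formaldehyde and proximity-ligated with BsaI/T4 ligase at 37 °C for 1 h. PCR amplification and Illumina NextSeq500 sequencing came last. Binding signal is each hexamer's read frequency for a factor divided by its frequency for the tag-only sample.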

ELK1 = target: T2, ELK1 (Homo sapiens, UniProt P19419 1-428)
T2 sequence: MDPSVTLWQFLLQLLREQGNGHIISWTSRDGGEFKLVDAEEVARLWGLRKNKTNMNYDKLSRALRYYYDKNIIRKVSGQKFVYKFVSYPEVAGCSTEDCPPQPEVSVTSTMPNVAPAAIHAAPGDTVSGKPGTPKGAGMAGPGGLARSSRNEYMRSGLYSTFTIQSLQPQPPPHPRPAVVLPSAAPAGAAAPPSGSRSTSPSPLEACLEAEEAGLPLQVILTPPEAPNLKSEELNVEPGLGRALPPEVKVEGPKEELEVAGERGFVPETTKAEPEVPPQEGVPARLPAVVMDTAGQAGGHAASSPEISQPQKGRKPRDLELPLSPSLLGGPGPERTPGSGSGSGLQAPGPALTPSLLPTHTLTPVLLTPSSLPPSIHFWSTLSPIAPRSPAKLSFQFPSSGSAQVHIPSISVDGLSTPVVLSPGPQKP
Summary of the method: as §1

GABPA = target: T3, GABPA (Homo sapiens, UniProt Q06546 1-454)
T3 sequence: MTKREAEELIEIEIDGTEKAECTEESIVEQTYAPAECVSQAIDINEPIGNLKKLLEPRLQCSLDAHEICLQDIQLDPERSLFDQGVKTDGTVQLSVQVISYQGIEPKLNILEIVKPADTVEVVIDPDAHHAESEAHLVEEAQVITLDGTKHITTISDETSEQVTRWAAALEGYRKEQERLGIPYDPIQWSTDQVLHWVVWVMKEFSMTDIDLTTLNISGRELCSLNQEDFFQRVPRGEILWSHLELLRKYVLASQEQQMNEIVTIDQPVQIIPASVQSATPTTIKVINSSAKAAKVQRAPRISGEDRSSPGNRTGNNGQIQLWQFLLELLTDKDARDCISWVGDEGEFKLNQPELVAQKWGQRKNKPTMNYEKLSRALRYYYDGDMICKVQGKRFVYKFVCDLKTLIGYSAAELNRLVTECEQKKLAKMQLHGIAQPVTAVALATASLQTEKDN
Summary of the method: as §1

ERG = target: T4, ERG (Homo sapiens, UniProt P11308 1-479)
T4 sequence: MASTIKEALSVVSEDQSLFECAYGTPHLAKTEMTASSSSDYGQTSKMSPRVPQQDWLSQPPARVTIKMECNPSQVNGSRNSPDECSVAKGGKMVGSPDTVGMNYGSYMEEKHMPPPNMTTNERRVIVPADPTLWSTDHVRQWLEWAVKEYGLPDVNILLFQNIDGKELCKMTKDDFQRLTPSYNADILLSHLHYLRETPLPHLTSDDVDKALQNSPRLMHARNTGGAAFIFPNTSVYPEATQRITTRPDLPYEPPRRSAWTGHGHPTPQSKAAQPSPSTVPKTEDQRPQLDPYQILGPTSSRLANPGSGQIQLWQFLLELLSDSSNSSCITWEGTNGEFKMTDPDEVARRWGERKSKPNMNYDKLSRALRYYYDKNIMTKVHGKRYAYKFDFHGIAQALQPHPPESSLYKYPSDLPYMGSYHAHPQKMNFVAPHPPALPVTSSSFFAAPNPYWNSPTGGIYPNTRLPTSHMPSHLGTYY
Summary of the method: as §1

ELF1 = ELF1 (Homo sapiens, UniProt P32519 1-619)
Summary of the method: as §1

EHF = target: T5, EHF (Homo sapiens, UniProt Q9NZC4 1-300)
T5 sequence: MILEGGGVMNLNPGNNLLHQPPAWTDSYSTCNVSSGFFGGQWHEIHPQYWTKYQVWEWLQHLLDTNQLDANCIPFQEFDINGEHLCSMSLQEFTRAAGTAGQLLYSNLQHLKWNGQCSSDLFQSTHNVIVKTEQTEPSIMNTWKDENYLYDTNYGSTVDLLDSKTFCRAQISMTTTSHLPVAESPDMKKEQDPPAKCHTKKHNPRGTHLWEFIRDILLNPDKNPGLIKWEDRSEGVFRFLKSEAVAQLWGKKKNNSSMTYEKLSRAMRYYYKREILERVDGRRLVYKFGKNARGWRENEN
Summary of the method: as §1

SPI1 = SPI1 (Homo sapiens, UniProt P17947 1-270)
Summary of the method: as §1

SPIB = SPIB (Homo sapiens, UniProt Q01892 1-262)
Summary of the method: as §1

ELK3 = target: T6, ELK3 (Homo sapiens, UniProt P41970 1-407)
T6 sequence: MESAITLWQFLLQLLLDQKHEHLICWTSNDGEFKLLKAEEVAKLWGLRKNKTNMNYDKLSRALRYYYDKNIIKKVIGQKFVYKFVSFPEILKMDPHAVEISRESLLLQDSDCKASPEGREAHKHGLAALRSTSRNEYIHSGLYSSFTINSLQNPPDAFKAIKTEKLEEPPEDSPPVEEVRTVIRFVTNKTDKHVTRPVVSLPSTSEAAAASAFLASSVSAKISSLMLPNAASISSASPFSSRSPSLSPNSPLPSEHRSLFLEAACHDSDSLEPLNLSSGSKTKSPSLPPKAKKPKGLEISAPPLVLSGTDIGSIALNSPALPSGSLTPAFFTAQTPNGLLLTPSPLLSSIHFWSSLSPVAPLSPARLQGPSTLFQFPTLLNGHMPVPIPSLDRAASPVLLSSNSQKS
Summary of the method: as §1

Chain of SPIB (Q01892 whole entry): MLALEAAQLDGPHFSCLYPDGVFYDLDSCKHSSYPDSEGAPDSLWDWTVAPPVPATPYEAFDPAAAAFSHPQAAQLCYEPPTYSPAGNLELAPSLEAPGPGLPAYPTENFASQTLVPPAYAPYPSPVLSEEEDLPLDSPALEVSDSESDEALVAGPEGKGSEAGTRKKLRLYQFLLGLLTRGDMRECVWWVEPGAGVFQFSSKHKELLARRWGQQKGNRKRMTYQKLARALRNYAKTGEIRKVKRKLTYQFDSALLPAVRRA
Chain of ELF1 (P32519 whole entry): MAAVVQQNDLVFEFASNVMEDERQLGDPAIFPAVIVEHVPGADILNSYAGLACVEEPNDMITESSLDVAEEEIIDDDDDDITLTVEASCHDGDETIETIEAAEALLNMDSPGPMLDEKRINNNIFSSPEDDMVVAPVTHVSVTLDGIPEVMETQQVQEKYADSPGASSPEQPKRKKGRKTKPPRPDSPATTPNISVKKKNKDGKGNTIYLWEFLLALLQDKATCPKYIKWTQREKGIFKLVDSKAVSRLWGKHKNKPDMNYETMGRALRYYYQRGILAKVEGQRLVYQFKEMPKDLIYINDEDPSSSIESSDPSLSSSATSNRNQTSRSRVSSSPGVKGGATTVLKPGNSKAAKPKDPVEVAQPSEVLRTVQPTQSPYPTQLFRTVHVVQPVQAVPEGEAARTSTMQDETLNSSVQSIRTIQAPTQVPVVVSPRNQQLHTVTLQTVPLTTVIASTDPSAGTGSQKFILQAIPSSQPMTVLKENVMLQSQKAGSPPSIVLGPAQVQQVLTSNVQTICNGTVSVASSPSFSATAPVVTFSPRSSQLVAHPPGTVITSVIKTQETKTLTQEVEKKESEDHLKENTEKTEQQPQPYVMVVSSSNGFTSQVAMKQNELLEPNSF

Sequence | binding signal (FLI1) | binding signal (ELK1) | binding signal (GABPA) | binding signal (ERG) | binding signal (ELF1) | binding signal (EHF) | binding signal (SPI1) | binding signal (SPIB) | binding signal (ELK3)
TTCATA | 1.17 fold enrichment (6-mer frequency, TF over GST control) | 1.16 fold enrichment (6-mer frequency, TF over GST control) | 1.18 fold enrichment (6-mer frequency, TF over GST control) | 1.11 fold enrichment (6-mer frequency, TF over GST control) | 1.19 fold enrichment (6-mer frequency, TF over GST control) | 1.18 fold enrichment (6-mer frequency, TF over GST control) | 1.18 fold enrichment (6-mer frequency, TF over GST control) | 1.23 fold enrichment (6-mer frequency, TF over GST control) | 1.16 fold enrichment (6-mer frequency, TF over GST control)
TGGAAA | 1.09 fold enrichment (6-mer frequency, TF over GST control) | 1.12 fold enrichment (6-mer frequency, TF over GST control) | 1.19 fold enrichment (6-mer frequency, TF over GST control) | 1.11 fold enrichment (6-mer frequency, TF over GST control) | 1.04 fold enrichment (6-mer frequency, TF over GST control) | 1.1 fold enrichment (6-mer frequency, TF over GST control) | 1.16 fold enrichment (6-mer frequency, TF over GST control) | 1.17 fold enrichment (6-mer frequency, TF over GST control) | 1.15 fold enrichment (6-mer frequency, TF over GST control)
AAGTGT | 1.18 fold enrichment (6-mer frequency, TF over GST control) | 1.29 fold enrichment (6-mer frequency, TF over GST control) | 1.32 fold enrichment (6-mer frequency, TF over GST control) | 1.44 fold enrichment (6-mer frequency, TF over GST control) | 1.24 fold enrichment (6-mer frequency, TF over GST control) | 1.24 fold enrichment (6-mer frequency, TF over GST control) | 1.6 fold enrichment (6-mer frequency, TF over GST control) | 1.38 fold enrichment (6-mer frequency, TF over GST control) | 1.37 fold enrichment (6-mer frequency, TF over GST control)
CTATTG | 1.33 fold enrichment (6-mer frequency, TF over GST control) | 1.33 fold enrichment (6-mer frequency, TF over GST control) | 1.31 fold enrichment (6-mer frequency, TF over GST control) | 1.3 fold enrichment (6-mer frequency, TF over GST control) | 1.37 fold enrichment (6-mer frequency, TF over GST control) | 1.28 fold enrichment (6-mer frequency, TF over GST control) | 1.26 fold enrichment (6-mer frequency, TF over GST control) | 1.2 fold enrichment (6-mer frequency, TF over GST control) | 1.23 fold enrichment (6-mer frequency, TF over GST control)
TGTTCA | 1.11 fold enrichment (6-mer frequency, TF over GST control) | 1.31 fold enrichment (6-mer frequency, TF over GST control) | 1.21 fold enrichment (6-mer frequency, TF over GST control) | 1.19 fold enrichment (6-mer frequency, TF over GST control) | 1.18 fold enrichment (6-mer frequency, TF over GST control) | 1.23 fold enrichment (6-mer frequency, TF over GST control) | 1.3 fold enrichment (6-mer frequency, TF over GST control) | 1.17 fold enrichment (6-mer frequency, TF over GST control) | 1.37 fold enrichment (6-mer frequency, TF over GST control)
CCCCTG | 1.22 fold enrichment (6-mer frequency, TF over GST control) | 1.23 fold enrichment (6-mer frequency, TF over GST control) | 1.26 fold enrichment (6-mer frequency, TF over GST control) | 1.18 fold enrichment (6-mer frequency, TF over GST control) | 1.22 fold enrichment (6-mer frequency, TF over GST control) | 1.17 fold enrichment (6-mer frequency, TF over GST control) | 1.25 fold enrichment (6-mer frequency, TF over GST control) | 1.1 fold enrichment (6-mer frequency, TF over GST control) | 1.27 fold enrichment (6-mer frequency, TF over GST control)
CCCAAC | 1.13 fold enrichment (6-mer frequency, TF over GST control) | 1.14 fold enrichment (6-mer frequency, TF over GST control) | 1.09 fold enrichment (6-mer frequency, TF over GST control) | 1.15 fold enrichment (6-mer frequency, TF over GST control) | 1.13 fold enrichment (6-mer frequency, TF over GST control) | 1.16 fold enrichment (6-mer frequency, TF over GST control) | 1.07 fold enrichment (6-mer frequency, TF over GST control) | 1.11 fold enrichment (6-mer frequency, TF over GST control) | 1.02 fold enrichment (6-mer frequency, TF over GST control)
